Where a name gives a salt, the structure may show the parent alone.
Tested on: HL-1
Experiment: relative cell viability (CellTiter-Glo) vs DMSO control (% of DMSO control); higher = more viable cells
Outline: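 Cell viability, normalised to vehicle-treated control cells, was read by CellTiter-Glo luminescence. For this, HL-1 mouse atrial cardiomyocytes were plated at 1000 cells per well in 384-well plates alongside compounds at 40, 200, 1000 or 5000 nM in 0.01% DMSO. After a day, plates either spent 48 h in a hypoxic workstation at 1% O2 and then 24 h reoxygenating in a normal incubator, or remained in normoxia for the same period.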

[1] = oxygen condition: hypoxia 48 h (1% O2) + reoxygenation 24 h, 40 nM
[2] = oxygen condition: hypoxia 48 h (1% O2) + reoxygenation 24 h, 200 nM
[3] = oxygen condition: hypoxia 48 h (1% O2) + reoxygenation 24 h, 1000 nM
[4] = oxygen condition: hypoxia 48 h (1% O2) + reoxygenation 24 h, 5000 nM
[5] = oxygen condition: normoxia 72 h, 40 nM
[6] = oxygen condition: normoxia 72 h, 200 nM
[7] = oxygen condition: normoxia 72 h, 1000 nM
[8] = oxygen condition: normoxia 72 h, 5000 nM

Row | Compound | relative cell viability [1] | relative cell viability [2] | relative cell viability [3] | relative cell viability [4] | relative cell viability [5] | relative cell viability [6] | relative cell viability [7] | relative cell viability [8]
1 | OC(CCN1CCCC1)(c1ccccc1)C1CCCCC1 (stereo not given) [Procyclidine HCl] | 93.1 | 89.9 | 85.4 | 29.9 | 101 | 97.7 | 82.5 | 30.6
2 | CN(C)CCOc1ccc(/C(=C(/CCCl)c2ccccc2)c2ccccc2)cc1 [Toremifene Citrate] | 104 | 103 | 108 | 108 | 103 | 99.5 | 105 | 108
3 | CCN1CCN(c2cc(-c3ccc(F)cc3)c3c(n2)CCCCCC3)CC1 [Blonanserin] | 101 | 99.5 | 91.2 | 49.4 | 103 | 93.3 | 93.5 | 51.2
4 | CCOC(=O)C1=C(C)NC(C)=C(C(=O)OC)C1c1cccc(Cl)c1Cl (stereo not given) [Felodipine] | 101 | 105 | 88.9 | 98.7 | 99.1 | 101 | 98 | 101
5 | CNS(=O)(=O)CCc1ccc2[nH]cc(C3CCN(C)CC3)c2c1 [Naratriptan HCl] | 97.1 | 103 | 105 | 108 | 103 | 103 | 97.6 | 111
6 | Cc1[nH]c(=O)c(C#N)cc1-c1ccncc1 [Milrinone] | 102 | 106 | 105 | 111 | 99.8 | 108 | 99.1 | 113
7 | C[N+](C)(C)CC(O)CC(=O)[O-] (racemic) [DL-Carnitine hydrochloride] | 100 | 95.2 | 97.2 | 107 | 104 | 102 | 103 | 91.5
8 | N[C@@H](Cc1cc(I)c(Oc2cc(I)c(O)c(I)c2)c(I)c1)C(=O)O [L-Thyroxine] | 98.5 | 101 | 99.6 | 110 | 108 | 101 | 99.3 | 109
9 | C[C@H](CS)C(=O)N1CCC[C@H]1C(=O)O [Captopril] | 108 | 103 | 105 | 109 | 105 | 97.2 | 106 | 113
10 | CC(C)C[C@H](NC(=O)[C@H](Cc1ccccc1)NC(=O)c1cnccn1)B(O)O [Bortezomib] | 10.4 | 10 | 8.52 | 4.58 | 12.9 | 10.5 | 6.82 | 4.44
11 | CC(=O)OCC(=O)[C@@]12N=C(C)O[C@@H]1C[C@H]1[C@@H]3CCC4=CC(=O)C=C[C@]4(C)[C@H]3[C@@H](O)C[C@@]12C [Deflazacort] | 90.6 | 90.3 | 97.1 | 77.3 | 89.6 | 92.4 | 95.6 | 99.2
12 | Nc1ccn([C@@H]2O[C@H](CO)[C@@H](O)[C@@H]2O)c(=O)n1 [Cytarabine] | 89.2 | 75.5 | 44.9 | 5.82 | 84.9 | 64.3 | 35.7 | 4.29
13 | COc1ccc([C@H]2CNC(=O)C2)cc1OC1CCCC1 [S-(+)-Rolipram] | 103 | 92.3 | 89.4 | 90.4 | 95.6 | 101 | 98.7 | 103
14 | C=CC(=O)Nc1cc(Nc2nccc(-c3cn(C)c4ccccc34)n2)c(OC)cc1N(C)CCN(C)C | 97.1 | 94.4 | 91.5 | 104 | 95.5 | 93.1 | 89.4 | 108
15 | Nc1[nH]cnc2ncnc1-2 [Adenine hydrochloride] | 108 | 105 | 104 | 110 | 100 | 96.4 | 103 | 107
16 | CCc1ccc(CCOc2ccc(CC3SC(=O)NC3=O)cc2)nc1 (stereo not given) [Pioglitazone hydrochloride] | 106 | 97.2 | 103 | 106 | 94.5 | 97.9 | 101 | 103
17 | CCCC(CCC)C(=O)O [Valproic acid sodium salt] | 106 | 117 | 113 | 111 | 104 | 111 | 123 | 111
18 | CCOC(=O)[C@H](CCc1ccccc1)N[C@@H](C)C(=O)N1CCC[C@H]1C(=O)O [Enalapril maleate] | 101 | 101 | 103 | 105 | 98.5 | 103 | 99.2 | 99

Row | Compound | relative cell viability [1] | relative cell viability [2] | relative cell viability [3] | relative cell viability [4] | relative cell viability [5] | relative cell viability [6] | relative cell viability [7] | relative cell viability [8]
19 | CCN1CC(CCN2CCOCC2)C(c2ccccc2)(c2ccccc2)C1=O (stereo not given) [Doxapram HCl] | 102 | 104 | 100 | 107 | 116 | 103 | 106 | 112
20 | CCC(C)(C)C(=O)O[C@H]1C[C@@H](C)C=C2C=C[C@H](C)[C@H](CC[C@@H]3C[C@@H](O)CC(=O)O3)[C@H]21 [Simvastatin] | 109 | 108 | 99.2 | 3.87 | 111 | 103 | 50.4 | 2.69
21 | NS(=O)(=O)c1cc(Cl)c(Cl)c(S(N)(=O)=O)c1 [Dichlorphenamide] | 109 | 106 | 103 | 115 | 105 | 102 | 103 | 109
22 | NC(CO)C(=O)NNCc1ccc(O)c(O)c1O (stereo not given) [Benserazide] | 107 | 101 | 111 | 110 | 97.3 | 104 | 102 | 107
23 | CC(C)OC(=O)C(C(=O)OC(C)C)=C1SC=CS1 [Malotilate] | 89.7 | 105 | 115 | 109 | 102 | 104 | 111 | 109
24 | C#C[C@]1(O)CC[C@H]2[C@@H]3CCC4=CC(=O)CC[C@@H]4[C@H]3CC[C@@]21CC [Levonorgestrel] | 110 | 115 | 104 | 112 | 107 | 104 | 111 | 111
25 | COC(=O)C1=C(C)NC(C)=C(C(=O)OC(C)C)C1c1cccc2nonc12 (stereo not given) [Isradipine] | 106 | 111 | 106 | 104 | 108 | 97.7 | 102 | 110
26 | Cc1ccc(S(=O)(=O)NC(=O)NN2CC3CCCC3C2)cc1 (stereo not given) [Gliclazide] | 104 | 110 | 111 | 104 | 112 | 113 | 118 | 112
27 | CCOC(=O)[C@H](CCc1ccccc1)N[C@H]1CCc2ccccc2N(CC(=O)O)C1=O [Benazepril hydrochloride] | 102 | 102 | 103 | 109 | 101 | 109 | 108 | 109
28 | NC(=O)N1c2ccccc2C=Cc2ccccc21 [Carbamazepine] | 97.1 | 103 | 105 | 106 | 103 | 103 | 95.1 | 109
29 | CS(=O)(=O)CCNCc1ccc(-c2ccc3ncnc(Nc4ccc(OCc5cccc(F)c5)c(Cl)c4)c3c2)o1 [Lapatinib] | 101 | 97.4 | 99.7 | 104 | 93.2 | 96.8 | 94 | 102
30 | Clc1ccc(COC(Cn2ccnc2)c2ccc(Cl)cc2Cl)c(Cl)c1 (stereo not given) [Miconazole] | 96.8 | 99.4 | 98.3 | 104 | 101 | 101 | 101 | 106
31 | CN(C)CC/C=C1/c2ccccc2Sc2ccc(Cl)cc21 [Chlorprothixene] | 105 | 112 | 102 | 115 | 108 | 107 | 118 | 118
32 | O=C(O)C(=O)O.[NH-][C@@H]1CCCC[C@H]1[NH-].[Pt+2] [Oxaliplatin] | 99.8 | 102 | 109 | 114 | 97.4 | 107 | 105 | 122
33 | Cc1ccc(N(CC2=NCCN2)c2cccc(O)c2)cc1 [Phentolamine mesilate] | 96.2 | 94.7 | 107 | 106 | 102 | 104 | 108 | 115
34 | NS(=O)(=O)c1cc2c(cc1Cl)NC(C(Cl)Cl)NS2(=O)=O (stereo not given) [Trichlormethiazide] | 109 | 109 | 118 | 119 | 107 | 115 | 112 | 114
35 | Nc1nc(=O)c2c([nH]1)NCC(CNc1ccc(C(=O)N[C@@H](CCC(=O)O)C(=O)O)cc1)N2C=O (stereo not given in full) [Leucovorin Calcium] | 106 | 111 | 110 | 104 | 98 | 101 | 102 | 95.3
